Measured values: publication PMC7862700, “An all-to-all approach to the identification of sequence-specific readers for epigenetic DNA modifications on cytosine”

Key:
Experiment in all cases: DAPPL (digital affinity profiling via proximity ligation, sequencing); 10 mM Tris-HCl pH 7.5, 50 mM NaCl, 1 mM DTT, 4% glycerol, room temperature, 30 min; GST-TFs on glutathione beads, 16-mer random dsDNA library, 0.1% formaldehyde crosslink after washing; high values mean tight binding
FLI1 = biological target: T1, FLI1 (Homo sapiens, UniProt Q01543 1-452); settings: protein: recombinant; tags: N-terminal GST; dsDNA, one strand shown
T1 sequence: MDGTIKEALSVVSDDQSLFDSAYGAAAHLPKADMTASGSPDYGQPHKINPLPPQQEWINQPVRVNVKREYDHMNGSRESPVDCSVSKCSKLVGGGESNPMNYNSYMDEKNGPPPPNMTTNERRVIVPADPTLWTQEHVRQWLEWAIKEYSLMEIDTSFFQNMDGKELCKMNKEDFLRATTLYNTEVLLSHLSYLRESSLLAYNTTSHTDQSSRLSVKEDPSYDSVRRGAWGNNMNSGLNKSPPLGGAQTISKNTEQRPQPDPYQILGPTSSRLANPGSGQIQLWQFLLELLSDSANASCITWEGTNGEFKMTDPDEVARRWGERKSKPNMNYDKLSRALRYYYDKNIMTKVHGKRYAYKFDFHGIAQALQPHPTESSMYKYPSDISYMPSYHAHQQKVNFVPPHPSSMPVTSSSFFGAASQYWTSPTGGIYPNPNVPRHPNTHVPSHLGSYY
Summary of the method: (§1)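 A tag-only sample was pooled with DNA-barcoded human transcription factors that had been expressed in yeast as GST fusions and captured on glutathione beads. The pools were incubated for 30 min at room temperature with 200 nmole of a random double-stranded 16-mer DNA library in Tris/NaCl/DTT/glycerol buffer, then washed, crosslinked with 0.1% formaldehyde, proximity-ligated (BsaI/T4 ligase, 1 h, 37 °C), PCR-amplified and sequenced on an Illumina NextSeq500. Binding signal is each hexamer's read frequency for a factor divided by its frequency for the tag-only sample.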

ELK1 = biological target: T2, ELK1 (Homo sapiens, UniProt P19419 1-428); settings: protein: recombinant; tags: N-terminal GST; dsDNA, one strand shown
T2 sequence: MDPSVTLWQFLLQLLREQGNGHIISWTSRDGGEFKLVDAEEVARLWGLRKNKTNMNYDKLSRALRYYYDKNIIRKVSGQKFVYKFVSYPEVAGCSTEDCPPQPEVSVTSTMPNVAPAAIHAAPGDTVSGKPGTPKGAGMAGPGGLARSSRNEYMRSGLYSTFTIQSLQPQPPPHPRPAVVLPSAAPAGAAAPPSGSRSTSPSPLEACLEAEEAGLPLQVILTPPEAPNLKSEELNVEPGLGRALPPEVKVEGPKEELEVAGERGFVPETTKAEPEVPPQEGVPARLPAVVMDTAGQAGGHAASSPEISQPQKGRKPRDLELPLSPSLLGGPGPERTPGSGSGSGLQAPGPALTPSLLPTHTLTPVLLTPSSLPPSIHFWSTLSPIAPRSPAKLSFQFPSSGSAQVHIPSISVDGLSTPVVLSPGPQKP
Summary of the method: as §1

GABPA = biological target: T3, GABPA (Homo sapiens, UniProt Q06546 1-454); settings: protein: recombinant; tags: N-terminal GST; dsDNA, one strand shown
T3 sequence: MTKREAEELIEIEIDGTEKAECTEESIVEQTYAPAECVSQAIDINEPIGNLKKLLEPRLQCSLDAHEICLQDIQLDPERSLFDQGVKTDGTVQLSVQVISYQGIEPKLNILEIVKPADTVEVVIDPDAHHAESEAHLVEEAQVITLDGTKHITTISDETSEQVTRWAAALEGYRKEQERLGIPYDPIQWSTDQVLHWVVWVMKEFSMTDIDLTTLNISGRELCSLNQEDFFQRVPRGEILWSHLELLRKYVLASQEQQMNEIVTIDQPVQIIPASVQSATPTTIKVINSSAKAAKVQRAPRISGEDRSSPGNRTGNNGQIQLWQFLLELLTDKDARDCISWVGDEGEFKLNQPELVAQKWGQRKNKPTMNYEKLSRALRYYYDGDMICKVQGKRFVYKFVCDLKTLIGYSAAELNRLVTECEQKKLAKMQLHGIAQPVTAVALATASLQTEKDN
Summary of the method: as §1

ERG = biological target: T4, ERG (Homo sapiens, UniProt P11308 1-479); settings: protein: recombinant; tags: N-terminal GST; dsDNA, one strand shown
T4 sequence: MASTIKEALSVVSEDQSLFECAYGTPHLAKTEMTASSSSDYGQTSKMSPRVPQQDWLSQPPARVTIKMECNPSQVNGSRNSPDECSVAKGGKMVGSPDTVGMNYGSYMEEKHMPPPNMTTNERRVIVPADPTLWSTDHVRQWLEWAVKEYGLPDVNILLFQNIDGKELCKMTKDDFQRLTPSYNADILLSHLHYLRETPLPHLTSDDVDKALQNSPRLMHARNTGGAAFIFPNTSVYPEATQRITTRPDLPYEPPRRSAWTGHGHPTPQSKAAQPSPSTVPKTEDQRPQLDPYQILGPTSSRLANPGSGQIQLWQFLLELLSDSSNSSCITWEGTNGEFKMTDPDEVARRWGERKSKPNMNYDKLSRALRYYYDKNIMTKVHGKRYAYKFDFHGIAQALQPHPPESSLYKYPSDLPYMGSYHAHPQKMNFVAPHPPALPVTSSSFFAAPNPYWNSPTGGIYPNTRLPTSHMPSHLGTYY
Summary of the method: as §1

ELF1 = ELF1 (Homo sapiens, UniProt P32519 1-619); settings: protein: recombinant; tags: N-terminal GST; dsDNA, one strand shown
Sequence of ELF1 (P32519 whole entry): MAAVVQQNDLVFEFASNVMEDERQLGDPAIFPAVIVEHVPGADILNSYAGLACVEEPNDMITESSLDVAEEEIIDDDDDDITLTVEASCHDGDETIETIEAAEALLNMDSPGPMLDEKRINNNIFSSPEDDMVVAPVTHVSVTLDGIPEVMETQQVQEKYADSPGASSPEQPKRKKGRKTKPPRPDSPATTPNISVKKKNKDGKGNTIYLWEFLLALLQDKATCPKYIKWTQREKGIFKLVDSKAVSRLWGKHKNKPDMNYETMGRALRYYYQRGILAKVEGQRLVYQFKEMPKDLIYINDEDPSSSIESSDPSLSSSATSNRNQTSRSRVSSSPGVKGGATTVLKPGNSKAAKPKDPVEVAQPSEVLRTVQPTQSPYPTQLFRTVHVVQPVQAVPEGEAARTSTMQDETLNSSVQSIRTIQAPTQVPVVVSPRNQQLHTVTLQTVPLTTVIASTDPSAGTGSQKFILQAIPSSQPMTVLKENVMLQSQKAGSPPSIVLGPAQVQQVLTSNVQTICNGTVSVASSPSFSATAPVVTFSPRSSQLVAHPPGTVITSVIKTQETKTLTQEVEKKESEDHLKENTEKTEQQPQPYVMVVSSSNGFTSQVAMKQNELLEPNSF
Summary of the method: as §1

EHF = biological target: T5, EHF (Homo sapiens, UniProt Q9NZC4 1-300); settings: protein: recombinant; tags: N-terminal GST; dsDNA, one strand shown
T5 sequence: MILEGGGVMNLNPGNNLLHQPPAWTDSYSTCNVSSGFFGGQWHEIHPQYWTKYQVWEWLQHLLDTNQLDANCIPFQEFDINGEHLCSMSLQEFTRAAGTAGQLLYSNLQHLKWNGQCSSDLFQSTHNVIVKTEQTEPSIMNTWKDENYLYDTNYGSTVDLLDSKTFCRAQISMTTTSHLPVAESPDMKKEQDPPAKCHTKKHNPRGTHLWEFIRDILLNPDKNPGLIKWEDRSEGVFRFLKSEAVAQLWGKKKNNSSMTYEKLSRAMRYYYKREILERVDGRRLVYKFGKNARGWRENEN
Summary of the method: as §1

SPI1 = SPI1 (Homo sapiens, UniProt P17947 1-270); settings: protein: recombinant; tags: N-terminal GST; dsDNA, one strand shown
Summary of the method: as §1

SPIB = SPIB (Homo sapiens, UniProt Q01892 1-262); settings: protein: recombinant; tags: N-terminal GST; dsDNA, one strand shown
Sequence of SPIB (Q01892 whole entry): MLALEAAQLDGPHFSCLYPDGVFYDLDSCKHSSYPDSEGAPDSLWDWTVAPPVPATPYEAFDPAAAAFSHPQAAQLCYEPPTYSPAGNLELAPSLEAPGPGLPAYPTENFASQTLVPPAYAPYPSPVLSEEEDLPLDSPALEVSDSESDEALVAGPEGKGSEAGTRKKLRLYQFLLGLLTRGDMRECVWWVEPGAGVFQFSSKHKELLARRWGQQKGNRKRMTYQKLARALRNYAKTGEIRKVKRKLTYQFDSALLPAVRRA
Summary of the method: as §1

ELK3 = biological target: T6, ELK3 (Homo sapiens, UniProt P41970 1-407); settings: protein: recombinant; tags: N-terminal GST; dsDNA, one strand shown
T6 sequence: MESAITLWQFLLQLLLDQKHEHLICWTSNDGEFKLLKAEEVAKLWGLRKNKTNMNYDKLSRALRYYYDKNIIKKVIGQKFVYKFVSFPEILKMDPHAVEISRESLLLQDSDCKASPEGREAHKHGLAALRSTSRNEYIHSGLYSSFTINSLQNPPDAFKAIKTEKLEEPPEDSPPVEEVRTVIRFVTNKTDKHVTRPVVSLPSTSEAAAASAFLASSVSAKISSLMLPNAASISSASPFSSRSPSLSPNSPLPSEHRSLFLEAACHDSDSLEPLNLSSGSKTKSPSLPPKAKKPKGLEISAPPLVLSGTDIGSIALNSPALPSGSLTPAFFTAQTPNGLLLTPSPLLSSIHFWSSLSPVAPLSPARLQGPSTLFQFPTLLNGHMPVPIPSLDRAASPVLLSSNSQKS
Summary of the method: as §1

FEV = biological target: T7, FEV (Homo sapiens, UniProt Q99581 1-238); settings: protein: recombinant; tags: N-terminal GST; dsDNA, one strand shown
T7 sequence: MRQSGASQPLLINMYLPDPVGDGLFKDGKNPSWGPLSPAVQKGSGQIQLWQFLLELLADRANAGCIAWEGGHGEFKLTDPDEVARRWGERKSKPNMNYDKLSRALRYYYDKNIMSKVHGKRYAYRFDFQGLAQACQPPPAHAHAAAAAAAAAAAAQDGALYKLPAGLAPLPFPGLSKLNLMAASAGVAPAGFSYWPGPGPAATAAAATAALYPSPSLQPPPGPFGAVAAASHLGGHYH
Summary of the method: as §1

ETV5 = ETV5 (Homo sapiens, UniProt P41161 1-510); settings: protein: recombinant; tags: N-terminal GST; dsDNA, one strand shown
Sequence of ETV5 (P41161 whole entry): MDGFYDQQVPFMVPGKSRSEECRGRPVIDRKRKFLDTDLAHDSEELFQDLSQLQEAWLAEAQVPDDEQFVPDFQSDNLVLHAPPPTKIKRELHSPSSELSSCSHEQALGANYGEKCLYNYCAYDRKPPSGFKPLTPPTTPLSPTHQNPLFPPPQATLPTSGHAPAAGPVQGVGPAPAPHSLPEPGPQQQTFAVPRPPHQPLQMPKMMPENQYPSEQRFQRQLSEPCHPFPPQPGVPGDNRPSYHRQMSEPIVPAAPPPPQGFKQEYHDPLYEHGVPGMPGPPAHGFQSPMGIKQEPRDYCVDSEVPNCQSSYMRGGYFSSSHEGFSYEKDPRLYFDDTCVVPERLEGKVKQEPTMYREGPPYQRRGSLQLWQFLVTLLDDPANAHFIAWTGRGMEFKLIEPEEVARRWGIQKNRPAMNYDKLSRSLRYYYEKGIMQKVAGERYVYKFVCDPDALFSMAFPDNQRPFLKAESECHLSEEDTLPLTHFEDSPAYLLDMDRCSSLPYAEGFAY
Summary of the method: as §1

HSF1 = HSF1 (Homo sapiens, UniProt Q00613 1-529); settings: protein: recombinant; tags: N-terminal GST; chain copies: 3; dsDNA, one strand shown
Sequence of HSF1 (Q00613 whole entry): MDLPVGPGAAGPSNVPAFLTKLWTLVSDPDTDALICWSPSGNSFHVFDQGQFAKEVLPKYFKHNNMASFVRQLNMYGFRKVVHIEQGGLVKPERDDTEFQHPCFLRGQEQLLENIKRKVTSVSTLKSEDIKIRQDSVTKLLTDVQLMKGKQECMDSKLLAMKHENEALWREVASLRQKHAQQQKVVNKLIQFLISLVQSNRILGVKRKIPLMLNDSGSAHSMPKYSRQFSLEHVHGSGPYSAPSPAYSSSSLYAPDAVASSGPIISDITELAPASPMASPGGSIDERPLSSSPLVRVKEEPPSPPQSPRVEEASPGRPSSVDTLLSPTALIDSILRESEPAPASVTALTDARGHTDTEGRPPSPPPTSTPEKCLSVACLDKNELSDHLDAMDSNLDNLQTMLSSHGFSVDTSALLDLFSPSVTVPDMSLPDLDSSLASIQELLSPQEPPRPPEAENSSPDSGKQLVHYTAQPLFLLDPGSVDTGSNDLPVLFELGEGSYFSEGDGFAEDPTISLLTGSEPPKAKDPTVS
Summary of the method: as §1

SPIC = biological target: T8, SPIC (Homo sapiens, UniProt Q8N5J4 1-248); settings: protein: recombinant; tags: N-terminal GST; dsDNA, one strand shown
T8 sequence: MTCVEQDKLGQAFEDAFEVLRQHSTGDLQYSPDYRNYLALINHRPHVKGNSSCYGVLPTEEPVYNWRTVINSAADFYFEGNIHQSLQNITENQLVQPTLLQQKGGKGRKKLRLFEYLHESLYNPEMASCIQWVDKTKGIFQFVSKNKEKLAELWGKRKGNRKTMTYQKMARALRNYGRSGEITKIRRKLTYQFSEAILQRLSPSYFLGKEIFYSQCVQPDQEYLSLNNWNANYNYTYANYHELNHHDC
Summary of the method: as §1

ELF4 = ELF4 (Homo sapiens, UniProt Q99607 1-663); settings: protein: recombinant; tags: N-terminal GST; dsDNA, one strand shown
Sequence of ELF4 (Q99607 whole entry): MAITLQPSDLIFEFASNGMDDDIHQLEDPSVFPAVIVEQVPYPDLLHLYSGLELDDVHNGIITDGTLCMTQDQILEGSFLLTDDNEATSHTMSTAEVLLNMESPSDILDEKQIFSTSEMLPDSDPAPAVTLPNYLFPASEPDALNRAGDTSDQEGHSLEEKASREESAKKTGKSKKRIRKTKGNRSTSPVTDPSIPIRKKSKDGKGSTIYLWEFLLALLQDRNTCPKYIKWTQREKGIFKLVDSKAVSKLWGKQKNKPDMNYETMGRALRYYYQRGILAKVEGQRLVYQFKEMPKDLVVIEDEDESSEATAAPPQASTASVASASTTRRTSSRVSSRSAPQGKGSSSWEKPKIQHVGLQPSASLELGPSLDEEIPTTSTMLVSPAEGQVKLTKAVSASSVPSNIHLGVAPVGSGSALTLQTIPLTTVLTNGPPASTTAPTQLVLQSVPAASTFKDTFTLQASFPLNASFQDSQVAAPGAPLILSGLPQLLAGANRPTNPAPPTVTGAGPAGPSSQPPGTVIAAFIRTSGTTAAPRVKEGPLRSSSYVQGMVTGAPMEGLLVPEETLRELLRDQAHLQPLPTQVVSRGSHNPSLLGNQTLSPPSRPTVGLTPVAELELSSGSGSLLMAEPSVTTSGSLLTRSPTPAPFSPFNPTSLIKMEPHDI
Summary of the method: as §1

ELK4 = biological target: T9, ELK4 (Homo sapiens, UniProt P28324-2 1-405); settings: protein: recombinant; tags: N-terminal GST; dsDNA, one strand shown
T9 sequence: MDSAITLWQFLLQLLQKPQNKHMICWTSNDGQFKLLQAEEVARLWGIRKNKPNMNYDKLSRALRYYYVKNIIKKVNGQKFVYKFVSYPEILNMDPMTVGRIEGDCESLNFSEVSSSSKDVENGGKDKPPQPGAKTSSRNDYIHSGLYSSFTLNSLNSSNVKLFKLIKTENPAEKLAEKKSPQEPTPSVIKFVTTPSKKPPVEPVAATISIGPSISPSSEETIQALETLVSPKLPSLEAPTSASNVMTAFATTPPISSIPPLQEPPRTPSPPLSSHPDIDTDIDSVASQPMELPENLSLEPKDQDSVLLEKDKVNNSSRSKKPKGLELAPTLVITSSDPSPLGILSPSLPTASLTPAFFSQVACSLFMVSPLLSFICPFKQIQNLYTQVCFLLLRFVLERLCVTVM
Summary of the method: as §1

ETV2 = biological target: T10, ETV2 (Homo sapiens, UniProt O00321 1-342); settings: protein: recombinant; tags: N-terminal GST; dsDNA, one strand shown
T10 sequence: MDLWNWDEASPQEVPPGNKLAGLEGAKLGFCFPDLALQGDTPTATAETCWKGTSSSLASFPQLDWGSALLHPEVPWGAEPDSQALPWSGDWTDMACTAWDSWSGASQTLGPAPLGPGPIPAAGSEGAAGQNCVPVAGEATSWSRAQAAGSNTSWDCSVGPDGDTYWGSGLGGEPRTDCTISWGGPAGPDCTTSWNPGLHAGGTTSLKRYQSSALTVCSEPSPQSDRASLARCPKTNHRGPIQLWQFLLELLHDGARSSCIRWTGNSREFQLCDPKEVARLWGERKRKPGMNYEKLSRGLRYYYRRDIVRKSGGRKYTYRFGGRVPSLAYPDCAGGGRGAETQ
Summary of the method: as §1

ELF3 = biological target: T11, ELF3 (Homo sapiens, UniProt P78545 1-371); settings: protein: recombinant; tags: N-terminal GST; dsDNA, one strand shown
T11 sequence: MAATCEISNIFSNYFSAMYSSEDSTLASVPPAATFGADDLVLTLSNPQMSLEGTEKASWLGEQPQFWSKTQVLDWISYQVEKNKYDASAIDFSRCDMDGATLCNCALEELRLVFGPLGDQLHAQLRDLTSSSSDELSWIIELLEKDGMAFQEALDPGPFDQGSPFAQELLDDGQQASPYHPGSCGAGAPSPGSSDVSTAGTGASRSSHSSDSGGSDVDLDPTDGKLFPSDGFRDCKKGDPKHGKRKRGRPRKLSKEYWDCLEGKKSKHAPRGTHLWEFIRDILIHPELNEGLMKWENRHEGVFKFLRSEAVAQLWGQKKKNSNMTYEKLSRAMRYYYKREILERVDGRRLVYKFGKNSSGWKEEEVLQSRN
Summary of the method: as §1

CRX = CRX (Homo sapiens, UniProt O43186 1-299); settings: protein: recombinant; tags: N-terminal GST; dsDNA, one strand shown
Sequence of CRX (O43186 whole entry): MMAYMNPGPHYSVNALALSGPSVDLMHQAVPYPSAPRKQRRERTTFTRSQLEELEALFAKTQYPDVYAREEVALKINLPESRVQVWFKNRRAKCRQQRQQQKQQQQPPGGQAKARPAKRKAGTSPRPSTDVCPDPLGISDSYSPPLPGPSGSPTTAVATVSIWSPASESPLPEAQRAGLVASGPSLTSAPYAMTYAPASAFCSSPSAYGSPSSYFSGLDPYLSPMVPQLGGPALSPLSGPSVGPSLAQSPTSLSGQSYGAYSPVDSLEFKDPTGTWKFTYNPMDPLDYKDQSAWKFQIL
Summary of the method: as §1

ETV1 = ETV1 (Homo sapiens, UniProt P50549 1-477); settings: protein: recombinant; tags: N-terminal GST; dsDNA, one strand shown
Sequence of ETV1 (P50549 whole entry): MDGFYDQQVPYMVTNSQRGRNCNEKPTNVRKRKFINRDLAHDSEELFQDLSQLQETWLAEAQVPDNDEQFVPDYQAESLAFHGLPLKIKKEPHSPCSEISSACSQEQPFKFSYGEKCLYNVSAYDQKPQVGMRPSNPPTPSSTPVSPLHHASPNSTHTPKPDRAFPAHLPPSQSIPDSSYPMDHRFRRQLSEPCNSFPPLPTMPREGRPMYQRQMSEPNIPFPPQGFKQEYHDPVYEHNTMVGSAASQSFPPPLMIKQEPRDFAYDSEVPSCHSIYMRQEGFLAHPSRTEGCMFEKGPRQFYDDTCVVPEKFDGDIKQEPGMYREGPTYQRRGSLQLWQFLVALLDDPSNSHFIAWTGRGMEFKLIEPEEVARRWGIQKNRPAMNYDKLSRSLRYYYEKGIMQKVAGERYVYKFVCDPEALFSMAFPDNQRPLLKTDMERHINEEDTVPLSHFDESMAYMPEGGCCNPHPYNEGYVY
Summary of the method: as §1

**Q.** Which results are given for TAGCTA?
**A.** binding signal (FLI1): 1.22 fold enrichment (6-mer frequency, TF over GST control); binding signal (ELK1): 1.24 fold enrichment (6-mer frequency, TF over GST control); binding signal (GABPA): 1.21 fold enrichment (6-mer frequency, TF over GST control); binding signal (ERG): 1.22 fold enrichment (6-mer frequency, TF over GST control); binding signal (ELF1): 1.25 fold enrichment (6-mer frequency, TF over GST control); binding signal (EHF): 1.22 fold enrichment (6-mer frequency, TF over GST control); binding signal (SPI1): 1.2 fold enrichment (6-mer frequency, TF over GST control); binding signal (SPIB): 1.22 fold enrichment (6-mer frequency, TF over GST control); binding signal (ELK3): 1.29 fold enrichment (6-mer frequency, TF over GST control); binding signal (FEV): 1.22 fold enrichment (6-mer frequency, TF over GST control); binding signal (ETV5): 1.24 fold enrichment (6-mer frequency, TF over GST control); binding signal (HSF1): 1.47 fold enrichment (6-mer frequency, TF over GST control); binding signal (SPIC): 1.22 fold enrichment (6-mer frequency, TF over GST control); binding signal (ELF4): 1.28 fold enrichment (6-mer frequency, TF over GST control); binding signal (ELK4): 1.3 fold enrichment (6-mer frequency, TF over GST control); binding signal (ETV2): 1.27 fold enrichment (6-mer frequency, TF over GST control); binding signal (ELF3): 1.17 fold enrichment (6-mer frequency, TF over GST control); binding signal (CRX): 1.58 fold enrichment (6-mer frequency, TF over GST control); binding signal (ETV1): 1.27 fold enrichment (6-mer frequency, TF over GST control)
